An excerpt weighted towards active compounds, which were near 12% of everything screened.
CHX counter: counter-screen hit for Shiga toxin inhibitors, cycloheximide | max response, % | cell reporter, cycloheximide protein synthesis inhibition counterscreen | 300,000 tested, 12% active; in the data active = max response mostly above about 13%, no sharp cut-off; inactive = mostly below about 14%; note: read at 38.3 µM for the half of the compounds with a filed dose
Sm TGR inh: inhibitors of Schistosoma mansoni thioredoxin glutathione reductase; Q962Y6; purified TGR, DTNB reduction, TNB absorbance 405 nm; Potency, µM (series often up to 114 µM), hits mostly inhibitors; 360,000 tested, 3% active; active = well fitted inhibition curve with a large enough effect; inconclusive = small, poorly fitted or top-dose-only effect; inactive = no such curve, though single readings can be large or run the other way; note: nearly all actives have a fitted effect of over 60% in size
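Kinetic colorimetric format: TGR-catalysed, NADPH-driven DTNB reduction monitored via TNB absorbance. Enzyme dispensed at 20 nM; compound exposure 15 min at room temperature before reaction start.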
Shiga inhibitor: blocks Shiga toxin action in Vero cells; 290,000 tested, 9.2% active; inhibition, % at 38.7 µM; AID 2315; Vero cells, Shiga toxin protein synthesis inhibition reporter; in the data active = inhibition mostly above about 28%, no sharp cut-off; inactive = mostly below about 43%
FMDV antiviral: antivirals against foot and mouth disease virus; FMDV antiviral cell-based qHTS; Potency, µM (series often up to 57.9 µM), most hits filed as inhibitors; 410,000 tested, 1.2% active; AID 1159524; calls by dose curve; tested in HEK293T cells; note: read-out not given here; nearly all actives have a fitted effect of over 45% in size
Numbers stand for hits; - = inactive; ? = inconclusive; . = no result shown; ! = not active in a repeat; [ ] = remark or other dose.

SMILES	CHX counter	Sm TGR inh	Shiga inhibitor	FMDV antiviral
CC(C)c1ccc(NC(=O)C(Cc2ccccc2)NS(=O)(=O)c2ccc3c(c2)oc(=O)n3C)cc1 (stereo not given)	.	-	.	-
COC(=O)c1sccc1S(=O)(=O)N1CCN(c2ccc(C(C)=O)cc2)CC1	.	-	.	-
C/C(=N\NC(=O)c1cccs1)c1c(O)cc(C)oc1=O	51	-	84	-
Cc1[nH]n(-c2ccccc2)c(=O)c1N=Nc1nccs1	14	-	-	-
O=S(=O)(NCC(c1ccco1)N1CCN(c2ccccc2)CC1)c1ccccc1 (stereo not given)	.	-	.	-
COc1ccc(NC(=O)c2c(NCc3ccc(C)o3)sc3c2CCCCC3)c(OC)c1	.	2.8µM	.	-
O=C1CC(C(=O)N2CCOc3ccc(CN4CCC(Oc5cccnc5)CC4)cc3C2)c2ccccc21 (stereo not given)	.	.	.	-
Cc1ccc(-n2ncc3c(NC4CCCCC4)ncnc32)cc1Cl	.	-	.	?
Cc1ccc(N(C)C(=O)Cn2nc(Cc3ccncc3)c3ccccc3c2=O)cc1C	.	-	.	-
O=C(O)c1cc(NC(=O)c2ccc(Cl)c([N+](=O)[O-])c2)cc(C(=O)O)c1	-	-	-	-
O=C(Nc1cccc(C(=O)O)c1)Nc1ccccc1Cl	31	-	98	10µM
COc1cccc(N2CCN(C3CC(=O)N(c4ccc(C)c(Cl)c4)C3=O)CC2)c1 (stereo not given)	-	-	-	-
CSc1ccc(/C=N/NC(=O)CN2CCN(Cc3ccccc3)CC2)cc1	-	-	-	-
CC(=O)NCCNC(=O)C1Cc2c(-c3cccc(NC(C)=O)c3)ccnc2O1 (stereo not given)	.	.	.	-
CC(=O)Nc1cccc(Oc2nc(C(F)(F)F)nc3ccccc23)c1	-	-	-	-
CC(=O)Nc1sc2c(c1C#N)CCN(Cc1ccccc1)C2	-	-	-	-
COc1cccc(/C=N/Nc2ccc(Cl)nn2)c1OC	.	.	.	-
Cc1sc2ncnc(N/N=C/c3ccc(O)cc3)c2c1C	-	-	-	-
Cc1ccc2nc(SCc3ccc([N+](=O)[O-])cc3)[nH]c2c1	40	-	73	-
Cn1nnc(NC(=O)c2ccc(C(C)(C)C)cc2)n1	46	-	45	-
O=C(Cc1ccc(Cl)cc1)Nc1nnc2n1CCS2	.	-	.	-
CCn1c(SCC(=O)Nc2nc(C)cs2)nnc1-c1ccoc1C	-	-	-	-
O=C(O)c1sc2cccc(Cl)c2c1Cl	15.8	-	-	-
CC(C)C1Nc2c(O)cc(Cl)c([N+](=O)[O-])c2C2C=CCC21 (stereo not given)	-	7.08µM	-	?
Cc1cc(NC(=O)CSc2nnc(-c3ccc4c(c3)OCCO4)o2)no1	21.9	-	120.6	-
SMILES	CHX counter	Sm TGR inh	Shiga inhibitor	FMDV antiviral
Cc1cccc(C)c1OCC(=O)Nc1c(C(=O)c2ccc(Br)cc2)oc2ccccc12	.	-	.	-
COc1ccc2nc(Sc3c([N+](=O)[O-])nc(C)n3Cc3ccccc3)[nH]c2c1	-	-	-	15.8µM
O=C(O)C1=C[C@H](c2cccs2)C[C@H](OCc2ccc(CO)cc2)O1	-	35.5µM	-	-
CCOc1ccc(CNC(=O)Cn2ncc3c(=O)oc4ccc(C)cc4c32)cc1	.	-	.	-
Cc1c(Br)c([N+](=O)[O-])nn1CC(=O)N1CCc2ccccc21	-	-	-	-
COc1ccc(C(=O)C(OC(=O)CNC(=O)c2ccco2)c2ccccc2)cc1 (stereo not given)	-	17.8µM	-	-
COc1ccc(NC(=O)C/C(C)=N/NC(=O)c2cnccn2)cc1	28	-	99	-
COc1ccc(N2Cc3ccccc3C2=NC(=O)c2cncc(Br)c2)cc1	40.2	?	71.3	-
Cc1cc(C)cc(-n2c(SCC(=O)Nc3ccccc3F)nc3c(oc4ccccc43)c2=O)c1	.	-	.	-
CCc1ccccc1NC(=O)CN1C(=O)CCn2nc(-c3cccn3C)cc21	.	-	.	-
Nc1nnnn1/N=C/C=C/c1ccccc1	17	-	-	-
O=C(Nc1ccccc1F)C1CC1c1ccccc1 (stereo not given)	-	-	41.0	-
O=c1oc2ccccc2c2oc3cc(O)c(O)cc3c12	24.5	-	26.1	-
Cc1[nH]c2ccccc2c1/C=N/NC(=O)c1cccs1	51	-	-	-
COc1ccc(CN2CCCC(n3cc(C(=O)N4CCCCC4)nn3)C2)c(OC)c1C (stereo not given)	.	.	.	-
CCOC(=O)C1=C(C)C/C(=N\NC(=O)c2ccccc2O)CC1	23	?	-	-
Cc1ccc(C(=O)CC(=O)c2ccc(C)cc2O)cc1	39	-	87	-

Screening results (PubChem BioAssay)
